From PubChem BioAssay
Activity calls are given as the source filed them. Unless noted, how the calls were made is not given here.

Columns and labels:
[1] = system: XIP peptide (Xip251-270) binding; assay: XIP fragment 251-270 binding compounds – biochemical, small-molecule microarray, fluorescence 635/667 nm, 0.1 µg/mL protein, primary screen (AID 1182); conditions: fluorescent protein binding, 635 nm, higher = more signal, called active from +8 up or from −8 down
XIP peptide (Xip251-270) = assay: compounds binding XIP fragment 251-270 – biochemical, small-molecule microarray, fluorescence 635/667 nm, 0.5 µg/mL protein, primary screen (AID 1183); conditions: fluorescence 635 nm, higher = more signal
[2] = blood-stage malaria parasite viability loss – strain 3D7, DAPI fluorescence, 100 nL, primary screen (AID 1184);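 further: parasites grown inside human red blood cells in medium with human serum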; conditions: P. falciparum 3D7 growth, 3 d, higher = more signal
[3] = target: Homeobox protein Hox-A13 (Mus musculus) (UniProt Q62424); assay: disruptors of Hoxa13 oligonucleotide interaction – biochemical, fluorescence polarization, labeled oligonucleotide, primary screen (AID 1185); conditions: Hoxa13:DNA binding, 15 min, higher = more signal, called active from +8 up or from −8 down
[4] = blockers of DNA damage checkpoint Chk1 activation – imaging, HeLa, hydroxyurea, phospho-Chk1 antibody, percent positive cells, primary screen (AID 1186); conditions: hydroxyurea-induced phospho-Chk1 immunofluorescence imaging, higher = more signal
[5] = blockers of DNA damage checkpoint Chk1 activation – imaging, HeLa, hydroxyurea, phospho-Chk1 nuclear intensity, primary screen (AID 1187); conditions: hydroxyurea-induced phospho-Chk1 immunofluorescence imaging, higher = more signal

Homeobox protein Hox-A13 (Mus musculus), sequence (Q62424 whole entry, looked up): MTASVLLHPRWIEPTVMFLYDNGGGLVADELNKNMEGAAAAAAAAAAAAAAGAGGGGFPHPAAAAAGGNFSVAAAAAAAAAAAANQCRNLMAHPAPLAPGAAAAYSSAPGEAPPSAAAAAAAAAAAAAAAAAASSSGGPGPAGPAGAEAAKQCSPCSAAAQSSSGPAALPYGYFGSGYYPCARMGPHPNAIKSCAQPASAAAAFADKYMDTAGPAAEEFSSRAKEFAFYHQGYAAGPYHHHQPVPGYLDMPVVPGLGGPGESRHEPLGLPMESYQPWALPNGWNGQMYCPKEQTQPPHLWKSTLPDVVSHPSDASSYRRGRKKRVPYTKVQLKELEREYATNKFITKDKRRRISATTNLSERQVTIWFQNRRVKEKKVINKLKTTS

Compound | composite z-score [1] | composite z-score (XIP peptide (Xip251-270)) | z-score [2] | z-score [3] | z-score [4] | z-score [5]
COC(=O)C(CC#Cc1ccc2c(c1)[C@]1(C(=O)N2)[C@H](c2ccc(O)cc2)N2[C@H](c3ccccc3)[C@H](c3ccccc3)OC(=O)[C@H]2[C@@H]1C(N)=O)C(=O)OC | -0.609 (inactive) | -2.27 | 0.38 | 0.452 (inactive) | -0.174 (inactive) | -0.279 (inactive)
CCOC(=O)C[C@H]1[C@H](OC(=O)c2cc3ccccc3oc2=O)[C@@H](NC(=O)c2ccc3ccccc3n2)c2cc(OCCCO)ccc2N1C(=O)c1ccc2ccccc2n1 | -0.276 (inactive) | 0.484 | -1.15 | -1.29 (inactive) | -0.443 (inactive) | -0.134 (inactive)
COC(=O)[C@]1(Cc2ccccc2CN=[N+]=[N-])N=C(c2ccc(OCCCO)cc2)O[C@@H]1c1ccccc1CN=[N+]=[N-] | 0.319 (inactive) | 0.728 | -2.27 | 0.13 (inactive) | -0.716 (inactive) | -0.601 (inactive)
CN(C)C(=O)[C@@]1(CCS(=O)(=O)c2ccccc2)N=C(c2ccc(OCCCO)cc2)O[C@H]1c1ccccc1CN=[N+]=[N-] | 1.41 (inactive) | 0.653 | -2.48 | -5.32 (inactive) | -0.359 (inactive) | -0.243 (inactive)
CCOC(=O)C[C@H]1[C@H](OC(=O)Cc2ccc3c(c2)OCO3)[C@@H](NC(=O)c2ccccc2)c2cc(OCCCO)ccc2N1C(=O)c1ccc2ccccc2n1 | -0.263 (inactive) | -0.101 | 0.93 | -3.68 (inactive) | -0.467 (inactive) | -0.259 (inactive)
O=C1O[C@H](c2ccccc2)[C@H](c2ccccc2)N2[C@H]1[C@@H](C(=O)N1CCN(c3ncccn3)CC1)[C@]1(C(=O)Nc3ccc(C#CCCO)cc31)[C@H]2c1ccc(OCCO)cc1 | 0.756 (inactive) | 0.853 | -1.9 | -0.587 (inactive) | 0.177 (inactive) | 0.923 (inactive)
COCCOC(=O)N1C(=O)[C@@]2(c3cc(C#CCNC(N)=O)ccc31)[C@H](C(N)=O)[C@H]1C(=O)O[C@H](c3ccccc3)[C@H](c3ccccc3)N1[C@@H]2c1ccc(OCCO)cc1 | -0.0439 (inactive) | 0.549 | 0.101 | -2.08 (inactive) | 0.358 (inactive) | 0.489 (inactive)
C=CC[C@]1(C(=O)N2CCOCC2)N=C(c2ccc(OCCCO)cc2)O[C@H]1c1ccccc1CN=[N+]=[N-] | 0.349 (inactive) | 0.836 | -2.33 | -4.04 (inactive) | -0.552 (inactive) | -0.429 (inactive)
C[C@@H]1ON(c2ccccc2)[C@H](c2ccccc2)[C@H]1C(=O)N1C(=O)OC[C@H]1Cc1ccccc1 | 0.0959 (inactive) | 0.351 | -1.96 | -1.4 (inactive) | -0.673 (inactive) | -0.308 (inactive)
CC(C)(C)OC(=O)CC[C@@]1(C(=O)N2CCCCC2)N=C(c2ccc(OCCCO)cc2)O[C@@H]1c1ccccc1N=[N+]=[N-] | 0.416 (inactive) | 0.83 | -2.08 | -3.63 (inactive) | -0.184 (inactive) | -0.414 (inactive)
COC(=O)[C@]1(Cc2ccccc2N=[N+]=[N-])N=C(c2ccc(OCCCO)cc2)O[C@@H]1c1ccccc1 | 0.857 (inactive) | 0.797 | -1.44 | -2.09 (inactive) | -0.88 (inactive) | -1.26 (inactive)
COC(=O)[C@@]1(Cc2ccc(OC)cc2)[C@H]2c3cc(C(=O)N(C)C)n(Cc4cc(F)c(F)c(F)c4)c3C[C@H]2CN1C(=O)c1ccccc1 | 0.0306 (inactive) | 0.577 | -1.81 | -1.93 (inactive) | 0.102 (inactive) | -0.186 (inactive)
C=CCN1C(=O)[C@@]2(O[C@@H](CCO)[C@H]([Si](C)(C)c3ccc(OC)cc3)[C@H]2C)c2cc(NC(=O)[C@H](C)O)ccc21 | 0.395 (inactive) | 0.603 | -2.83 | -5.68 (inactive) | -0.455 (inactive) | 0.18 (inactive)
COc1ccc([Si](C)(C)[C@H]2[C@H](CC(=O)N3CCC[C@H]3CO)O[C@@]3(C(=O)N(Cc4ccc(N5C(=O)c6cccc7cccc5c67)cc4)c4ccccc43)[C@@H]2C)cc1 | 0.531 (inactive) | 0.803 | -1.95 | -3.9 (inactive) | 0.171 (inactive) | -0.4 (inactive)
C[C@@]1([C@@H](NC(=O)c2cccs2)c2ccc(-c3ccccc3)cc2)C[C@H]1C1CCCCC1 | -0.592 (inactive) | -0.0139 | -0.972 | -0.431 (inactive) | 0.193 (inactive) | -0.421 (inactive)
C[N+](C)(C)CCCCNC(=O)[C@H]1C[C@H]2C(=O)NCC(=O)N2[C@H]1c1ccc(O)cc1 | 0.696 (inactive) | 0.922 | 0.258 | -0.735 (inactive) | -1.02 (inactive) | -0.701 (inactive)
COc1ccccc1CN1C(=O)c2ccccc2[C@@H](C(=O)NCC(C)C)[C@@H]1c1ccc(CO)cc1 | 0.25 (inactive) | 0.791 | -1.24 | -1.48 (inactive) | 0.0947 (inactive) | 0.525 (inactive)
CC(C)NC(=O)[C@@H]1c2ccccc2C(=O)N(Cc2cc(C(F)(F)F)cc(C(F)(F)F)c2)[C@H]1c1ccc(CO)cc1 | 1.14 (inactive) | 0.55 | -0.337 | -3.9 (inactive) | 0.349 (inactive) | 0.622 (inactive)
CCCC=C(CCC)[C@@H](NS(=O)(=O)CC)c1ccccc1 | -0.255 (inactive) | 0.52 | -0.977 | -0.298 (inactive) | 0.304 (inactive) | 0.408 (inactive)
